PubChem BioAssay (NCI)
Compounds without any hit were thinned out: in the full panel of roughly 79,000, 15% have a hit. Active and inactive are the calls of the source. Rule as the data show it: active = growth inhibition above about 70%; inactive = the rest.

What was measured:
[1] = NCI Yeast Anticancer Drug Screen. Data for the rad52 strain (AID 147);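 also: 0% = growth of vehicle-treated control cultures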; conditions: S. cerevisiae rad52 mutant growth inhibition, active compounds read high
Summary of the method: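 Measured: yeast growth inhibition. System: strain with a defined DNA damage repair alteration. Reference: vehicle-treated control cultures.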

[2] = NCI Yeast Anticancer Drug Screen. Data for the wt1 strain (AID 149);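 also: 0% = growth of vehicle-treated wt1 cultures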; conditions: S. cerevisiae wt1 strain (SPY 50644) growth inhibition, active compounds read high
Summary of the method: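 Vehicle-normalised growth inhibition; strain wt1; compound exposure.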

[3] = NCI Yeast Anticancer Drug Screen. Data for the mgt1 strain (AID 153); conditions: S. cerevisiae mgt1 mutant growth inhibition, active compounds read high
Summary of the method: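 After exposure of the mgt1 yeast mutant to compound, growth was measured and reported as inhibition compared with vehicle controls.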

[4] = NCI Yeast Anticancer Drug Screen. Data for the rad50 strain (AID 155);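 also: 0% = growth of vehicle-only cultures of the same strain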; conditions: S. cerevisiae rad50 strain growth inhibition, active compounds read high
Summary of the method: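 A DNA repair-deficient yeast mutant serves as the test organism; compound-induced growth inhibition is calculated against vehicle-treated cells.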

[5] = NCI Yeast Anticancer Drug Screen. Data for the mec2-1 strain (AID 157); conditions: S. cerevisiae mec2-1 strain, active compounds read high
Summary of the method: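 Test agents were screened against the mec2-1 yeast strain, with defined DNA repair or cell cycle alteration. Growth was scored as inhibition against vehicle-only controls.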

[6] = NCI Yeast Anticancer Drug Screen. Data for the rad14 strain (AID 159);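 also: 0% = growth of vehicle-treated control cultures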; conditions: S. cerevisiae rad14 strain growth inhibition, active compounds read high
Summary of the method: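 Vehicle-treated cultures served as the baseline for growth inhibition of a DNA repair-mutant yeast strain exposed to each compound.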

[7] = NCI Yeast Anticancer Drug Screen. Data for the sgs1 mgt1 strain (AID 161);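 also: 0% = growth of cultures given vehicle only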; conditions: S. cerevisiae sgs1 mgt1 strain, active compounds read high
Summary of the method: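 Test agents were incubated with a DNA-repair-mutant yeast strain. Growth was then read and compared against vehicle-treated controls.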

[8] = NCI Yeast Anticancer Drug Screen. Data for the CLN2oe strain (AID 163);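 also: 0% = growth of vehicle-only control cultures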; conditions: S. cerevisiae CLN2oe strain, active compounds read high
Summary of the method: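 Here, growth inhibition in a cell-cycle-altered yeast strain after compound exposure was quantified against vehicle control growth.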

[9] = NCI Yeast Anticancer Drug Screen. Data for the cln2 rad14 strain (AID 165);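 also: 0% = growth equal to vehicle treated cultures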; conditions: S. cerevisiae cln2 rad14 strain, active compounds read high
Summary of the method: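 Growth of compound-exposed yeast (cln2 rad14 genotype) measured and expressed as inhibition relative to vehicle.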

[10] = NCI Yeast Anticancer Drug Screen. Data for the bub3 strain (AID 167); conditions: S. cerevisiae bub3 mutant strain, active compounds read high
Summary of the method: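 Inhibition values come from growth of compound-treated mutant yeast normalised to vehicle-treated controls.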

[11] = NCI Yeast Anticancer Drug Screen. Data for the wt2 strain (AID 169);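 also: 0% = growth of vehicle-treated yeast cultures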; conditions: S. cerevisiae wt2 strain growth inhibition, active compounds read high
Summary of the method: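 Genetically defined yeast strains from a DNA-repair/cell-cycle panel were used. Compound-exposed yeast growth was measured, and the inhibition was calculated relative to vehicle treatment.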

[12] = NCI Yeast Anticancer Drug Screen. Data for the mlh1 strain (AID 171);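 also: 0% = growth of vehicle-treated control cultures of the same strain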; conditions: S. cerevisiae mlh1 strain growth inhibition, active compounds read high
Summary of the method: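 Here the genetically defined yeast mutant is grown with each compound, and the extent to which its growth falls below that of vehicle-exposed cells is reported.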

[13] = NCI Yeast Anticancer Drug Screen. Data for the sgs1 strain (AID 173);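 also: 0% = growth of vehicle-only control cultures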; conditions: S. cerevisiae sgs1 mutant, active compounds read high
Summary of the method: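 Relative growth inhibition, referenced to vehicle, was determined in a yeast strain with a defined alteration affecting DNA damage repair or cell cycle control after compound exposure.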

[14] = NCI Yeast Anticancer Drug Screen. Data for the mlh1 rad18 strain (AID 175); conditions: S. cerevisiae mlh1 rad18 strain growth inhibition, active compounds read high
Summary of the method: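 In this whole-cell yeast screen, a strain with altered DNA damage repair is challenged with compound, and its growth is measured against matched vehicle-treated controls.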

[15] = NCI Yeast Anticancer Drug Screen. Data for the rad18 strain (AID 177); conditions: S. cerevisiae rad18 mutant growth inhibition, active compounds read high
Summary of the method: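 Screen uses a yeast strain with a defined lesion in DNA damage repair; compound effect is read as loss of growth compared to untreated vehicle cultures.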

[16] = NCI Yeast Anticancer Drug Screen. Data for the rad50EPP+ strain (AID 151);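 also: 0% = growth of vehicle-treated control cultures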; conditions: S. cerevisiae rad50 mutant strain, active compounds read high
Summary of the method: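 One strain with a rad50 alteration (rad50EPP+) was compound-treated, its growth then compared to that of vehicle controls.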

[17] = at 5.0 µM (retest, dose inferred, filed as 0.5)
[18] = at 50.0 µM (retest, dose inferred, filed as 5.0)

Measured: growth inhibition

CCC(C(=O)O)C1=C(c2ccccc2)CCc2ccccc21 (stereo not drawn)
inactive: [1]; at 1.2 µM 10% | [1]; at 3.7 µM 29% | [2]; at 1.2 µM 4% | [2]; at 3.7 µM 20% | [3]; at 1.2 µM 7% | [3]; at 3.7 µM 12% | [4]; at 1.2 µM 10% | [4]; at 3.7 µM 30% | [4]; [17] 23% | [5]; at 1.2 µM 9% | [5]; at 3.7 µM 28% | [5]; [17] 11% | [6]; at 1.2 µM 12% | [6]; at 3.7 µM 19% | [7]; [17] 6% | [8]; at 1.2 µM 14% | [8]; at 3.7 µM 23% | [9]; [17] 6% | [10]; at 1.2 µM 6% | [10]; at 3.7 µM 13% | [10]; [17] -2% | [11]; at 1.2 µM 6% | [11]; at 3.7 µM 14% | [12]; at 1.2 µM 9% | [12]; at 3.7 µM 20% | [13]; at 1.2 µM 7% | [13]; at 3.7 µM 24% | [14]; [17] 52% | [15]; at 1.2 µM 8% | [15]; at 3.7 µM 27%
active: [1]; at 11.0 µM 97% | [1]; at 33.0 µM 99% | [1]; at 100.0 µM 98% | [2]; at 11.0 µM 97% | [2]; at 33.0 µM 99% | [2]; at 100.0 µM 94% | [3]; at 11.0 µM 90% | [3]; at 33.0 µM 99% | [3]; at 100.0 µM 80% | [4]; at 11.0 µM 97% | [4]; at 33.0 µM 99% | [4]; [18] 98% | [4]; at 50.0 µM 99.5% | [4]; at 100.0 µM 91% | [5]; at 11.0 µM 95% | [5]; at 33.0 µM 99% | [5]; [18] 99% | [5]; at 50.0 µM 99.5% | [5]; at 100.0 µM 98% | [6]; at 11.0 µM 96% | [6]; at 33.0 µM 99% | [6]; at 100.0 µM 90% | [7]; [18] 99% | [7]; at 50.0 µM 99.5% | [8]; at 11.0 µM 96% | [8]; at 33.0 µM 99% | [8]; at 100.0 µM 92% | [9]; [18] 98% | [9]; at 50.0 µM 98.8% | [10]; at 11.0 µM 93% | [10]; at 33.0 µM 99% | [10]; [18] 97% | [10]; at 50.0 µM 99% | [10]; at 100.0 µM 94% | [11]; at 11.0 µM 96% | [11]; at 33.0 µM 98% | [11]; at 100.0 µM 99% | [12]; at 11.0 µM 96% | [12]; at 33.0 µM 99% | [12]; at 100.0 µM 93% | [13]; at 11.0 µM 97% | [13]; at 33.0 µM 99% | [13]; at 100.0 µM 99% | [14]; [18] 99% | [14]; at 50.0 µM 99.5% | [15]; at 11.0 µM 97% | [15]; at 33.0 µM 99% | [15]; at 100.0 µM 82%

CCCCc1cc(O)ccc1O
active: [16]; at 33.0 µM 77% | [16]; at 100.0 µM 88% | [4]; [18] 87%
inactive: [1]; at 1.2 µM 2% | [1]; at 3.7 µM 13% | [1]; at 11.0 µM 24% | [1]; at 33.0 µM 27% | [1]; at 100.0 µM 29% | [2]; at 1.2 µM -2% | [2]; at 3.7 µM -2% | [2]; at 11.0 µM 0% | [2]; at 33.0 µM 3% | [2]; at 100.0 µM 1% | [16]; at 1.2 µM 13% | [16]; at 3.7 µM 34% | [16]; at 11.0 µM 57% | [4]; at 1.2 µM 6% | [4]; at 3.7 µM 12% | [4]; [17] -81% | [4]; at 11.0 µM 32% | [4]; at 33.0 µM 54% | [4]; at 50.0 µM 20.7% | [4]; at 100.0 µM 62% | [5]; at 1.2 µM 4% | [5]; at 3.7 µM 2% | [5]; [17] -37% | [5]; at 11.0 µM 1% | [5]; at 33.0 µM 17% | [5]; [18] -13% | [5]; at 50.0 µM 11.2% | [5]; at 100.0 µM 28% | [6]; at 1.2 µM 2% | [6]; at 3.7 µM 3% | [6]; at 11.0 µM 18% | [6]; at 33.0 µM 31% | [6]; at 100.0 µM 35% | [7]; [17] -48% | [7]; [18] 6% | [7]; at 50.0 µM 43.7% | [9]; [17] -54% | [9]; [18] -31% | [9]; at 50.0 µM 19.5% | [10]; at 1.2 µM -9% | [10]; at 3.7 µM -1% | [10]; [17] -63% | [10]; at 11.0 µM -5% | [10]; at 33.0 µM 5% | [10]; [18] 3% | [10]; at 50.0 µM 27.6% | [10]; at 100.0 µM 19% | [12]; at 1.2 µM 6% | [12]; at 3.7 µM -1% | [12]; at 11.0 µM 4% | [12]; at 33.0 µM 9% | [12]; at 100.0 µM 4% | [13]; at 1.2 µM 0% | [13]; at 3.7 µM 6% | [13]; at 11.0 µM 10% | [13]; at 33.0 µM 24% | [13]; at 100.0 µM 42% | [15]; at 1.2 µM 3% | [15]; at 3.7 µM 7% | [15]; at 11.0 µM 15% | [15]; at 33.0 µM 26% | [15]; at 100.0 µM 31%
